# Measurements as given in PubChem BioAssay (NCATS).
# Results filed as inconclusive are left out. Where a call stands in place of a potency, no number is given. Calls of active or inactive are those of the source. Unless noted, calls come from the whole dose curve; as a rule, active = well fitted curve in the direction sought with a large enough effect; inconclusive = small, poorly fitted or top-dose-only effect, or another doubt; inactive = no such curve, though single readings can be large; an effect the other way counts as inactive or inconclusive.
# Columns and labels:
# [1] = HPAF-II Cancer Cell Toxicity qHTS against the NCATS CANVASS Library (AID 1347346); note: series mostly up to about 38 µM; nearly all actives have a fitted effect of over 55% in size
# Procedure, shortened: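 Cytotoxicity read-out was CellTiter-Glo luminescence after 72 h at 37 degrees C exposure of HPAF-II cells (1000/well) to compounds in an 11-point titration.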
# [2] = OV-SAHO Cancer Cell Toxicity qHTS against the NCATS CANVASS Library (AID 1347348); note: series mostly up to about 38 µM; nearly all actives have a fitted effect of over 55% in size
# Procedure, shortened: (§1)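 Cells were seeded at 1000 per well, allowed 4 h at 37 degrees C/5% CO2, then pin-treated with an 11-point compound series. After 72 h, viability was read as CellTiter-Glo luminescence following 15min at room temperature.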
# [3] = SW1088 Cancer Cell Toxicity qHTS against the NCATS CANVASS Library (AID 1347350); note: series mostly up to about 38 µM; nearly all actives have a fitted effect of over 75% in size
# Procedure, shortened: as §1
# [4] = COV-362 Cancer Cell Toxicity qHTS against the NCATS CANVASS Library (AID 1347352); note: series mostly up to about 38 µM
# Procedure, shortened: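 Toxicity was measured as CellTiter-Glo luminescence after 72 h exposure to an 11-point compound series. Compound was added to 1000 cells/well 4 h after seeding.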
# [5] = A2780 Cisplatin Sensitive Ovarian Cancer Cell Toxicity qHTS against the NCATS CANVASS Library (AID 1347353); note: nearly all actives have a fitted effect of over 60% in size
# Procedure, shortened: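 Cisplatin-sensitive A2780 ovarian cells (750/well) received compound in 11 concentrations, and were incubated 72 h at 37 °C. ATP content was measured by ATPLite luminescence; bortezomib served as control.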
# [6] = SDT Cancer Cell Toxicity qHTS against the NCATS CANVASS Library (AID 1347365); note: nearly all actives have a fitted effect of over 60% in size
# Procedure, shortened: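 Cytotoxicity taken from CellTiterGlo ATP luminescence after 72 hr at 37C, 5% CO2. Canine glioma line SDT, 500 cells/well, treated at 11 concentrations; bortezomib dose series as control.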
# [7] = MCF7 Cancer Cell Toxicity qHTS against the NCATS CANVASS Library (AID 1347369)
# Procedure, shortened: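 MCF7 cells (500/well) were exposed 72 h at 37 °C to compounds in an 11-point series. Viability was read as ATP content by CellTiterGlo luminescence.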
# [8] = qHTS for ATAD5 Antagonist screened against the NCATS CANVASS Library (AID 1347370);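 note: HEK293T cells carrying an ATAD5 luciferase reporter co-treated with 10 µM 5-fluorouridine; series mostly up to about 46 µM; nearly all actives have a fitted effect of over 65% in size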
# Procedure, shortened: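 Compounds (11-point) co-dosed with 10 µM 5-FUrd for 16 h at 37 °C onto HEK293T-ATAD5 luciferase reporter cells. Viability measured by CellTiter-Fluor fluorescence, then ATAD5 reporter signal by luminescence.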
# [9] = qHTS for inhibitors of ER calcium dysfunction: SERCaMP assay screened against the NCATS CANVASS Library (AID 1347393); note: potency is the fitted concentration of half-maximal effect; nearly all actives have a fitted effect of over 40% in size
# Procedure, shortened: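 Thapsigargin-induced ER calcium depletion drives GLuc-SERCaMP secretion from SH-SY5Y cells; compounds given 16 h beforehand were scored by lowered coelenterazine luminescence after 4 h challenge.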
# [10] = Vero-766 cells viability qHTS against the NCATS CANVASS Library: Counterscreen for Zika virus inhibition assay (AID 1347394); note: series mostly up to about 46 µM; nearly all actives have a fitted effect of over 60% in size
# Procedure, shortened: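 Vero 766 cells (1000/well), without Zika virus, were exposed to compounds for 72 h at 37C. Viability was measured by CellTiter Glo luminescence. Media-only wells served as 100% inhibition.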
# [11] = qHTS for activators of Nrf2/ARE signaling pathway screened against the NCATS CANVASS Library (AID 1347391); note: nearly all actives have a fitted effect of over 60% in size; note: potency is the fitted concentration of half-maximal effect
# Procedure, shortened: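 Eleven-point qHTS, 16 h treatment of HepG2 cells carrying an ARE-driven beta-lactamase reporter; CCF4 ratio read (405 nm excitation, 460 and 530 nm emission), with CellTiter-Glo ATP luminescence for viability.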
# [12] = Primary qHTS for inhibitors of nuclear receptor binding SET domain protein 2 (NSD2) in an isogenic RCH-ACV NSD2 p.E1099K mutant (9B) (AID 1645876); note: nearly all actives have a fitted effect of over 70% in size; note: potency is the fitted concentration of half-maximal effect
# [13] = Primary qHTS for inhibitors of nuclear receptor binding SET domain protein 2 (NSD2) in an RCH-ACV wild type WT cells (2C) (AID 1645877); note: nearly all actives have a fitted effect of over 70% in size; note: potency is the fitted concentration of half-maximal effect
# [14] = Cytotoxicity counterscreen for inhibitors of SARS-CoV-2 cell entry (AID 1645845; calls by dose curve; note: nearly all actives have a fitted effect of over 50% in size); settings: outcome: dose series up to 57.1 µM unless noted
# Procedure, shortened: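 ATP-content luminescence (ATPLite 1step, 15 min RT) read after 48 h compound exposure of Expi293F cells stably expressing human ACE2; normalized to cells-only wells and media-only wells.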
smiles,measurement,setting,value
C=CC(C)(C)[C@@]12C[C@H]3C(=O)N/C(=C\c4cnc[nH]4)C(=O)N3[C@@H]1Nc1ccccc12,Potency,[1],inactive
same,Potency,[2],inactive
same,Potency,[3],inactive
same,Potency,[4],inactive
same,Potency,[5],inactive
same,Potency,[6],inactive
same,Potency,[7],inactive
same,Potency,[8],inactive
same,Potency,[9],34.3 µM (active)
same,Potency,[10],inactive
c1ccc2nc3c(cc2c1)[nH]c1ccccc13,Potency,[1],inactive
same,Potency,[3],inactive
same,Potency,[4],inactive
same,Potency,[7],inactive
same,Potency,[8],inactive
same,Potency,[11],16.6 µM (active)
same,Potency,[10],inactive
CCC(=O)N[C@@H](C[C@H](C)C(Cl)(Cl)Cl)C(=O)N1C(=O)C=C(OC)[C@@H]1C[C@H](C)C(Cl)Cl,Potency,[4],inactive
same,Potency,[5],inactive
same,Potency,[6],inactive
same,Potency,[7],inactive
same,Potency,[8],inactive
same,Potency,[11],inactive
same,Potency,[9],27.2 µM (active)
COC(=O)[C@@]12OC[C@]34[C@H]([C@@H](O)[C@@H]1O)[C@@]1(C)CC(=O)C(O)=C(C)[C@@H]1C[C@H]3OC(=O)[C@H](OC(=O)/C=C(\C)C(C)C)[C@@H]24,Potency,[12],0.296 µM (active)
same,Potency,[13],0.235 µM (active)
O=C(CBr)N1CC([N+](=O)[O-])([N+](=O)[O-])C1,Potency,[14],inactive
COc1cc2cc(c1Cl)N(C)C(=O)C[C@H](OC(=O)C(C)C)[C@]1(C)O[C@@H]1[C@H](C)[C@@H]1C[C@@](O)(NC(=O)O1)[C@H](OC)/C=C/C=C(\C)C2,Potency,[12],inactive
same,Potency,[13],inactive
C[C@]12COC(=O)C[C@@H]1CC[C@@H]1[C@@H]2CC[C@@]2(C)[C@H]1CC[C@]2(C)O,Potency,[14],inactive
CO/C1=C/C(C)=C\[C@@H](C)[C@@H](O)[C@@H](C)C/C(C)=C\C=C/[C@H](OC)[C@@H]([C@@H](C)[C@@H](O)[C@H](C)[C@@]2(O)C[C@@H](O)[C@H](C)[C@@H](C(C)C)O2)OC1=O,Potency,[12],0.0494 µM (active)
same,Potency,[13],0.0393 µM (active)
C=C(C)[C@@H]1CCC(C)=C[C@H]1c1c(O)cc(CCCCC)cc1O,Potency,[14],inactive
same,Potency,[12],18.6 µM (active)
same,Potency,[13],20.9 µM (active)
CC(=O)O[C@@]12CO[C@@H]1C[C@H](O)[C@@]1(C)C(=O)[C@H](O)C3=C(C)[C@@H](O)C[C@@](O)([C@@H](OC(=O)c4ccccc4)[C@H]21)C3(C)C,Potency,[14],inactive
same,Potency,[12],inactive
Cn1c(/C=C/CO)c(CO)c2c1C(=O)C=C(N1CC1)C2=O,Potency,[14],inactive
same,Potency,[12],inactive
same,Potency,[13],inactive
Cc1[nH]ncc1-c1cc2nc([C@@H]3CC4CCN3CC4)[nH]c(=O)c2s1,Potency,[12],2.35 µM (active)
same,Potency,[13],0.934 µM (active)
COC12C(COC(N)=O)C3=C(C(=O)C(C)=C(N)C3=O)N1CC1C2N1C (configuration not stated),Potency,[14],inactive
same,Potency,[12],1.66 µM (active)
same,Potency,[13],1.05 µM (active)
COC[C@H]1OC(=O)c2coc3c2[C@@]1(C)C1=C(C3=O)[C@@H]2CC[C@H](O)[C@@]2(C)C[C@H]1OC(C)=O,Potency,[14],inactive
same,Potency,[12],13.2 µM (active)
same,Potency,[13],11.8 µM (active)
Cc1c(N)nc([C@H](CC(N)=O)NC[C@@H](N)C(N)=O)nc1C(=O)N[C@H](C(=O)N[C@@H](C)[C@H](O)[C@@H](C)C(=O)N[C@@H](C(=O)NCCc1nc(-c2nc(C(=O)NCCC[S+](C)C)cs2)cs1)[C@@H](C)O)C(O[C@H]1O[C@H](CO)[C@H](O)[C@@H](O)[C@H]1O[C@H]1O[C@H](CO)[C@@H](O)[C@H](OC(N)=O)[C@@H]1O)c1cnc[nH]1 (some centres not stated),Potency,[14],inactive
same,Potency,[12],inactive
COc1cc(C)[nH]c(=O)c1CNC(=O)c1c(C)n([C@H](C)C2CCN(CC(F)(F)F)CC2)c2ccccc12,Potency,[14],inactive
same,Potency,[13],inactive
CC(=O)OC[C@H]1O[C@@H]([S-])[C@H](OC(C)=O)[C@@H](OC(C)=O)[C@@H]1OC(C)=O.CC[PH+](CC)CC.[Au],Potency,[12],0.742 µM (active)
same,Potency,[13],0.742 µM (active)
CCCCCCC(C)(C)c1cc(O)c2c(c1)OC(C)(C)C1CC=C(CO)C[C@H]21 (some centres not stated),Potency,[14],inactive
same,Potency,[12],inactive
same,Potency,[13],inactive
